Records with an inconclusive call do not appear. Active and inactive are the calls of the source. Rule for the calls: active = hit-call score of the fitted dose curve at least 0.9, where 1 is the maximum; inconclusive = response in the unintended direction; inactive = score below 0.9.

The values below come from PubChem BioAssay (EPA / NIEHS).

Assay [1] deals with human AKT serine/threonine Kinase 1 (AKT1), AKT1 (gene 207) (UniProt P31749). The assay can be described thus: NVS_ENZ_hAKT1: NovaScreen (NVS) Enzymatic Assay for human AKT serine/threonine Kinase 1 (AKT1) (AID 2283138). A digest of the protocol:
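Fluorescence and mobility-shift readout of kinase activity, taken 1 h post-dosing in a cell-free format with recombinant protein. Primary screen at 25 uM in duplicate; hits (e.g. 30% inhibition) retested in concentration series topping at 50 uM.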

Assay [2] addresses human Beta-secretase (BACE), BACE1 (gene 23621) (UniProt P56817). The assay can be described thus: NVS_ENZ_hBACE: NovaScreen (NVS) Enzymatic Assay for human Beta-secretase (BACE) (AID 2283140).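 Note: hits are inhibitors that reduce fluorescent substrate signal versus DMSO.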 The method in brief:
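SF9-expressed enzyme, cell-free; fluorescent substrate readout after 1 h. Screened at 25 uM single concentration, duplicate; hits retested in concentration series. Activity relative to DMSO baseline, loss-of-signal.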

Assay [3] deals with human Dual Specificity Protein Phosphatase 3 (DUSP3), DUSP3 (gene 1845) (UniProt P51452). The assay can be described thus: NVS_ENZ_hDUSP3: NovaScreen (NVS) Enzymatic Assay for human Dual Specificity Protein Phosphatase 3 (DUSP3) (AID 2283152). A digest of the protocol: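 Cell-free fluorescence-intensity enzyme activity assay with recombinant protein and substrate; loss of signal fitted relative to DMSO baseline. Primary screen in duplicate at 25 uM, actives then run in concentration series; measured 0 h after dosing.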

The target of assay [4] is human Caspase 5 (CASP5), CASP5 (gene 838) (UniProt P51878). The assay is described as follows: NVS_ENZ_hCASP5: NovaScreen (NVS) Enzymatic Assay for human Caspase 5 (CASP5) (AID 2283137). The method in brief:
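Fluorescent substrate readout of CASP5 activity (loss-of-signal), measured 2 h post-dose. Protein expressed in E. coli. Primary screen duplicate at 25 uM; actives meeting threshold (e.g., 30% inhibition) rerun singleton, max 50 uM.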

For assay [5], the target named is human AKT serine/threonine Kinase 2 (AKT2), AKT2 (gene 208) (UniProt P31751). The assay can be described thus: NVS_ENZ_hAKT2: NovaScreen (NVS) Enzymatic Assay for human AKT serine/threonine Kinase 2 (AKT2) (AID 2283141). A digest of the protocol: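 Cell-free fluorescence/electrophoretic mobility shift readout of recombinant human AKT2 activity, 1 h after chemical dosing. Duplicate primary screen at 25 uM, then singleton concentration-response up to 50 uM; loss of signal versus DMSO baseline.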

Assay [6] addresses human Caspase 4 (CASP4), CASP4 (gene 837) (UniProt P49662). The assay can be described thus: NVS_ENZ_hCASP4: NovaScreen (NVS) Enzymatic Assay for human Caspase 4 (CASP4) (AID 2283143). A digest of the protocol: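 Compounds were first tested in duplicate at 25 uM, and hits were titrated singly to a 50 uM maximum. Recombinant protease from E. coli was read by fluorescence 2 h post-dose, and activity loss was fitted against the DMSO baseline.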

Another assay deals with CDK2 (gene 1017) (UniProt P24941). The assay is described as follows: NVS_ENZ_hCDK2: NovaScreen (NVS) Enzymatic Assay for human Cyclin-Cependent Kinase 2 (CDK2) (AID 2283144). The method in brief: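 Compounds screened in duplicate at 25 uM, then in singleton concentration-response to a maximum of 50 uM, against recombinant CDK2; kinase activity read 1 hr after dosing by fluorescence with mobility-shift separation of substrate and product.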

Assay [7] concerns the target human Caspase 8 (CASP8), CASP8 (gene 841) (UniProt Q14790). The assay can be described thus: NVS_ENZ_hCASP8: NovaScreen (NVS) Enzymatic Assay for human Caspase 8 (CASP8) (AID 2283146). The method in brief: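 The primary screen tested compounds in duplicate at a single 25 uM concentration, with actives followed up in concentration series. Activity of recombinant (E. coli) protease was measured by fluorescence 1 h post-dose, as signal loss against DMSO.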

For assay [8], the target named is human Casein Kinase 2- alpha 2 beta 2 (CK2a2b2), CSNK2A1 (gene 1457) (UniProt P68400). The assay is described as follows: NVS_ENZ_hCK2a2b2: NovaScreen (NVS) Enzymatic Assay for human Casein Kinase 2- alpha 2 beta 2 (CK2a2b2) (AID 2283147). The method in brief:
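Compounds were first screened in duplicate at 25 uM, and those passing the threshold were re-tested in concentration series up to a 50 uM maximum. Kinase activity of recombinant human CK2 α2β2 was measured 1 h after dosing by fluorescent substrate/product mobility-shift separation.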

Assay [9] has as its target human Casein Kinase 1-delta (CK1D), CSNK1D (gene 1453) (UniProt P48730). The assay is described as follows: NVS_ENZ_hCK1D: NovaScreen (NVS) Enzymatic Assay for human Casein Kinase 1-delta (CK1D) (AID 2283148). The method in brief: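 Recombinant human CK1-delta, cell-free; fluorescent substrate with electrophoretic mobility-shift separation of product, read 1 h after dosing. Single 25 uM duplicate screen, then concentration-response up to 50 uM; loss of signal vs DMSO.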

Assay [10] has as its target human Colony Stimulating Factor 1 Receptor (CSF1R), CSF1R (gene 1436) (UniProt P07333). The assay can be described thus: NVS_ENZ_hCSF1R: NovaScreen (NVS) Enzymatic Assay for human Colony Stimulating Factor 1 Receptor (CSF1R) (AID 2283150). The method in brief: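 Compounds screened in duplicate at 25 uM, then concentration-response (top 50 uM) for those passing threshold such as 30% inhibition; recombinant CSF1R activity measured 1 h post-dosing via fluorescent substrate/product mobility-shift separation, loss of signal versus DMSO.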

For assay [11], the target named is human Elastase, ELANE (gene 1991) (UniProt P08246). The assay is described as follows: NVS_ENZ_hElastase: NovaScreen (NVS) Enzymatic Assay for human Elastase (AID 2283153). The method in brief:
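Concentration-response to 50 uM max, run singly for chemicals passing a threshold (e.g., 30% inhibition) in a duplicate 25 uM single-point screen. Neutrophil-derived human elastase, absorbance read-out of enzyme activity at 1.5 h; DMSO baseline.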

Assay [12] deals with human FYN Proto-Oncogene, Src family Tyrosine Kinase (Fyn), FYN (gene 2534) (UniProt P06241). The assay can be described thus: NVS_ENZ_hFyn: NovaScreen (NVS) Enzymatic Assay for human FYN Proto-Oncogene, Src family Tyrosine Kinase (Fyn) (AID 2283161). A digest of the protocol: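 Cell-free kinase activity read by fluorescence after mobility-shift separation of substrate and product, 1 h post-dose. Initial single concentration 25 uM in duplicate, then concentration-response follow-up; DMSO baseline.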

In assay [13] the target is Glycogen synthase kinase-3 beta (Homo sapiens) (UniProt P49841). The assay can be described thus: NVS_ENZ_hGSK3b: NovaScreen (NVS) Enzymatic Assay for human Glycogen Synthase Kinase-3 beta (GSK3b) (AID 2283165). A digest of the protocol: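 Recombinant enzyme with specific fluorescent substrate, 1 h, product separated by electrophoretic mobility shift. Primary duplicate screen at 25 uM; actives (e.g. 30% inhibition) followed in singleton concentration-response to 50 uM. Signal loss fitted versus DMSO.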

Assay [14] addresses Histone deacetylase 3 (Homo sapiens) (UniProt O15379). The assay can be described thus: NVS_ENZ_hHDAC3: NovaScreen (NVS) Enzymatic Assay for human Histone Deacetylase 3 (HDAC3) (AID 2283163). The method in brief:
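Cell-free enzyme format: loss of fluorescent product after mobility-shift separation, 1 h incubation, recombinant human HDAC3. Single 25 uM duplicate screen first, then concentration series to a 50 uM top for hits; DMSO as baseline.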

The target of assay [15] is human Ephrin type-A Receptor 1 (EphA1), EPHA1 (gene 2041) (UniProt P21709). The assay is described as follows: NVS_ENZ_hEphA1: NovaScreen (NVS) Enzymatic Assay for human Ephrin type-A Receptor 1 (EphA1) (AID 2283158).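 Note: activity is signal loss versus DMSO meaning EphA1 kinase inhibition.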 The method in brief:
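Chemicals first tested in duplicate at 25 uM against recombinant EphA1 with a fluorescent substrate; those passing threshold went to singleton dose-response topping at 50 uM. Activity read 1 h later as mobility-shift fluorescence, loss of signal relative to DMSO.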

Assay [16] concerns the target human Ephrin type-B Receptor 1 (EphB1), EPHB1 (gene 2047) (UniProt P54762). The assay can be described thus: NVS_ENZ_hEphB1: NovaScreen (NVS) Enzymatic Assay for human Ephrin type-B Receptor 1 (EphB1) (AID 2283154). A digest of the protocol: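 Recombinant EphB1 activity read by fluorescence after mobility-shift separation of product from substrate, 1 h post-dosing. Compounds screened in duplicate at 25 uM; inhibition scored as signal loss relative to DMSO.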

The target in assay [17] is human Esterase Plasma (ES), BCHE (gene 590) (UniProt P06276). The assay is described as follows: NVS_ENZ_hES: NovaScreen (NVS) Enzymatic Assay for human Esterase Plasma (ES) (AID 2283157). The method in brief:
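Human plasma-derived enzyme, cell-free, colorimetric readout at 0.25 h. Primary screen 25 uM in duplicate; hits (e.g. ≥30% inhibition) rerun singleton up to 50 uM. DMSO = negative control/baseline.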

The target in another assay is Caspase-3 (Homo sapiens) (UniProt P42574). The assay can be described thus: NVS_ENZ_hCASP3: NovaScreen (NVS) Enzymatic Assay for human Caspase 3 (CASP3) (AID 2283139). The method in brief: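 Single-concentration screening at 25 uM in duplicate, with concentration-response follow-up to a 50 uM maximum for chemicals passing the threshold. Caspase-3 (human, E. coli-expressed) activity was read as substrate fluorescence after 1 h, with loss of signal relative to DMSO.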

Chain of human AKT serine/threonine Kinase 2 (AKT2), AKT2 (gene 208) (P31751 whole entry, looked up): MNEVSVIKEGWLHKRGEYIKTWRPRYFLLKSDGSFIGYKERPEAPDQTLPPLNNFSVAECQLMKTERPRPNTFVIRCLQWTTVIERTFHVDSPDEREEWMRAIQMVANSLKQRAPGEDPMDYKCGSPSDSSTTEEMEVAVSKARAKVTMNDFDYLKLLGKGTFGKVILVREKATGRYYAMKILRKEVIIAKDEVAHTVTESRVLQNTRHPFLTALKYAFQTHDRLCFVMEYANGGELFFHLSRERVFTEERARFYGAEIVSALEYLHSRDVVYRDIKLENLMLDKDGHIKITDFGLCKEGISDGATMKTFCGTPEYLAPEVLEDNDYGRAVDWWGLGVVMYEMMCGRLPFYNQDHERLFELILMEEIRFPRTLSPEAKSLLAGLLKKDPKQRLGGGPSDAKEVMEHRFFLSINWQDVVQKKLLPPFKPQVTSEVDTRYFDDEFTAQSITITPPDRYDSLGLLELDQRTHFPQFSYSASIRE
Chain of Histone deacetylase 3 (Homo sapiens) (O15379 whole entry, looked up): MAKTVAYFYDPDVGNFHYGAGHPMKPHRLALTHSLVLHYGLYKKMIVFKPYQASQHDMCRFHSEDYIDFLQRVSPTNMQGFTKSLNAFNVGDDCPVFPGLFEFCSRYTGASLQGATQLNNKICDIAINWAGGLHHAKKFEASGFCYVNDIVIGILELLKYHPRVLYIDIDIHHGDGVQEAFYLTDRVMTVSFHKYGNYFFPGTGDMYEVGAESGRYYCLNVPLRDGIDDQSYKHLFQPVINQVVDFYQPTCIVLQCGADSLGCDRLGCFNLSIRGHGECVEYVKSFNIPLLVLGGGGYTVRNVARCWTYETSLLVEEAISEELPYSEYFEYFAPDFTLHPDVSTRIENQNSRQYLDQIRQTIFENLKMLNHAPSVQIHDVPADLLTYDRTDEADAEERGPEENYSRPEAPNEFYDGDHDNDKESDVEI
Chain of human Ephrin type-B Receptor 1 (EphB1), EPHB1 (gene 2047) (P54762 whole entry, looked up): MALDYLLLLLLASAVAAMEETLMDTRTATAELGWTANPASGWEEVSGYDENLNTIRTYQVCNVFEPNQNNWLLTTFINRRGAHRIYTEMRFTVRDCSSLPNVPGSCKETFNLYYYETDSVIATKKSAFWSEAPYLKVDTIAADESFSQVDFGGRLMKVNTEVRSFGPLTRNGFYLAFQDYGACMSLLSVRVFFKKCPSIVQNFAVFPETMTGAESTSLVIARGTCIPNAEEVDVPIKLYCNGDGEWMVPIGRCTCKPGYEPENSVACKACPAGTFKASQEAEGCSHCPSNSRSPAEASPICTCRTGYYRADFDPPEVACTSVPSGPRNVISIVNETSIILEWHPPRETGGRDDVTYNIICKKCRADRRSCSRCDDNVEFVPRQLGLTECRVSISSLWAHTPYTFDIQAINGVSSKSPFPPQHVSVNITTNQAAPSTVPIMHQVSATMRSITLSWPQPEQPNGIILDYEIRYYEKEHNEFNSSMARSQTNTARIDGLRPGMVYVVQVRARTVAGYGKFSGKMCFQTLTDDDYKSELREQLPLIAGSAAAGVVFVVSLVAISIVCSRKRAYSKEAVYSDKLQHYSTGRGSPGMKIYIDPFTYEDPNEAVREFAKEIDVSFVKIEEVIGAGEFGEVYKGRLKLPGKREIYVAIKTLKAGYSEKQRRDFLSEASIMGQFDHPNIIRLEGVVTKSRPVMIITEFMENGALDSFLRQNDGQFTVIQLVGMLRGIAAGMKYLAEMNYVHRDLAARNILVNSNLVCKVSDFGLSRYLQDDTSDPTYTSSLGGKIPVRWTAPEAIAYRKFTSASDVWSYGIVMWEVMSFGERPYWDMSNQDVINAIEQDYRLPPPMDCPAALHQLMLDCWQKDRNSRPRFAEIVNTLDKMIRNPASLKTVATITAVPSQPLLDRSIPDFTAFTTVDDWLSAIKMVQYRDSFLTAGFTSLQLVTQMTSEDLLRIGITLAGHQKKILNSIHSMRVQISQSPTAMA
Chain of human FYN Proto-Oncogene, Src family Tyrosine Kinase (Fyn), FYN (gene 2534) (P06241 whole entry, looked up): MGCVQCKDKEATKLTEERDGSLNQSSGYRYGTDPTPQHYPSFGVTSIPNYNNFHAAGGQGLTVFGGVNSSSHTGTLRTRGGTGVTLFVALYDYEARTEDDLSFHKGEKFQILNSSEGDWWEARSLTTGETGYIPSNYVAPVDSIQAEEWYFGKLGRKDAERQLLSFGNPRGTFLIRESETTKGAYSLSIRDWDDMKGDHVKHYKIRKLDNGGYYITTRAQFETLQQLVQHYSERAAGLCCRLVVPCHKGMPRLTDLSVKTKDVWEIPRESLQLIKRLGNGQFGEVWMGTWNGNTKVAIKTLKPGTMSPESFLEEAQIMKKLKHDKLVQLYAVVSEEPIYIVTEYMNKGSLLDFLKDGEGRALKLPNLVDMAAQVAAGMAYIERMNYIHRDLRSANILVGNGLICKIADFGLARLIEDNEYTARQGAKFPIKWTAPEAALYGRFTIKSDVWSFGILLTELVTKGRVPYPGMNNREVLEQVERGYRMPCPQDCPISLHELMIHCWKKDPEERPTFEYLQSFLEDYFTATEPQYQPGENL
Chain of human Casein Kinase 1-delta (CK1D), CSNK1D (gene 1453) (P48730 whole entry, looked up): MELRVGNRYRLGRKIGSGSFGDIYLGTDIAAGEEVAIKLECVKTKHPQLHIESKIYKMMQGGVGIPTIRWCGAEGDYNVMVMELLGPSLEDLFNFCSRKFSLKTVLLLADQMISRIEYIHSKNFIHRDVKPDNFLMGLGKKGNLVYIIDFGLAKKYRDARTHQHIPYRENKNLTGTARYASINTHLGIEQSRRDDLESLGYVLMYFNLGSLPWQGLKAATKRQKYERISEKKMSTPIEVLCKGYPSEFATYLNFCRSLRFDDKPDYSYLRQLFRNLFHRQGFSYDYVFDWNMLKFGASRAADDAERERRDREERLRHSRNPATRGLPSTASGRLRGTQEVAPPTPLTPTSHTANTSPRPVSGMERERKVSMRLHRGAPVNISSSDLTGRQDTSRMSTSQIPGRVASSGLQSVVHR
Chain of Glycogen synthase kinase-3 beta (Homo sapiens) (P49841 whole entry, looked up): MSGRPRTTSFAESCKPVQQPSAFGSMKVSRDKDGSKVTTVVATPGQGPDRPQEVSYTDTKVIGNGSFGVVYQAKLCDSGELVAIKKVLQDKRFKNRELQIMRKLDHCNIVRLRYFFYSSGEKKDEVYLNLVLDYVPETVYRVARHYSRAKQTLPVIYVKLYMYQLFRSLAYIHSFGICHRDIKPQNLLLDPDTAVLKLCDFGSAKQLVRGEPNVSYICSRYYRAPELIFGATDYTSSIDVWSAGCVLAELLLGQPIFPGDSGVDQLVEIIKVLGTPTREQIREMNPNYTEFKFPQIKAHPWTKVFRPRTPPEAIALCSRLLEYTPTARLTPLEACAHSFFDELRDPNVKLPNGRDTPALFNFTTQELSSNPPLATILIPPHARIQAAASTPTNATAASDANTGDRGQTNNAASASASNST
Chain of human AKT serine/threonine Kinase 1 (AKT1), AKT1 (gene 207) (P31749 whole entry, looked up): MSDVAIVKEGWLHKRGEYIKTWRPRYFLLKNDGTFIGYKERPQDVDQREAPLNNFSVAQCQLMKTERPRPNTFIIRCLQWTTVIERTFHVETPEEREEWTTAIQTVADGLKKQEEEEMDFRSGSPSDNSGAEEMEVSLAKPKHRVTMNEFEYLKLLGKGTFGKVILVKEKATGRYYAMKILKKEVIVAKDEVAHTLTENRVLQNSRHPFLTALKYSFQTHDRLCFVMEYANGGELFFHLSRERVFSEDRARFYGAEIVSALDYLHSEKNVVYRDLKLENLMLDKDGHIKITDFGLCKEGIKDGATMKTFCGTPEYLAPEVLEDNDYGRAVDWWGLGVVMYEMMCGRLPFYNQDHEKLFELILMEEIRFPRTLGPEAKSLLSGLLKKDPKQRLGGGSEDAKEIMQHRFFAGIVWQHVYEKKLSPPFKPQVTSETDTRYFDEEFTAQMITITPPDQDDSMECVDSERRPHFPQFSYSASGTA
Chain of human Casein Kinase 2- alpha 2 beta 2 (CK2a2b2), CSNK2A1 (gene 1457) (P68400 whole entry, looked up): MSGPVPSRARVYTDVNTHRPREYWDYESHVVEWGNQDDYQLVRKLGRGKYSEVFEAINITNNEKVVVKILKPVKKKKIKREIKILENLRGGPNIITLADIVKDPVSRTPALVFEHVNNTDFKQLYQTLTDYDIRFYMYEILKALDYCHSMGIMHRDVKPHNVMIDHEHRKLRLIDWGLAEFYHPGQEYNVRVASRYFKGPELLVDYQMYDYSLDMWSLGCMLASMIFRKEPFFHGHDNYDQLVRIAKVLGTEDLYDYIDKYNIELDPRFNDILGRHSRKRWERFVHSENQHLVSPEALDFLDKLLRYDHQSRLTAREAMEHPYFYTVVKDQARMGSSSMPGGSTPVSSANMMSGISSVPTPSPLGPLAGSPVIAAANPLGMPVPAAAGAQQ
Chain of human Beta-secretase (BACE), BACE1 (gene 23621) (P56817 whole entry, looked up): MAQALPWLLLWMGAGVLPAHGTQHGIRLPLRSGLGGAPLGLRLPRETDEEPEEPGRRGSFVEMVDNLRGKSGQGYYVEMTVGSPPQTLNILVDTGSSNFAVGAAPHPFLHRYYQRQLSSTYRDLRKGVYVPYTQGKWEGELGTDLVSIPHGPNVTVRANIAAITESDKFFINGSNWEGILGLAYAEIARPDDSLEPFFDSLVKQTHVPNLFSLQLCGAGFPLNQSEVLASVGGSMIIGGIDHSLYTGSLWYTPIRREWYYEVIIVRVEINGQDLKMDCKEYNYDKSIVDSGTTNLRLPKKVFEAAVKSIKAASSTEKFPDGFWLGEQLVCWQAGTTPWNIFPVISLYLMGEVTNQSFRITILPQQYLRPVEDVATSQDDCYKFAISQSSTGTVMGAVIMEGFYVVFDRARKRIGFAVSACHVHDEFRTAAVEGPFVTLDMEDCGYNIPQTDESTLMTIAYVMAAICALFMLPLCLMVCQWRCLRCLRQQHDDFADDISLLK
Chain of human Dual Specificity Protein Phosphatase 3 (DUSP3), DUSP3 (gene 1845) (P51452 whole entry, looked up): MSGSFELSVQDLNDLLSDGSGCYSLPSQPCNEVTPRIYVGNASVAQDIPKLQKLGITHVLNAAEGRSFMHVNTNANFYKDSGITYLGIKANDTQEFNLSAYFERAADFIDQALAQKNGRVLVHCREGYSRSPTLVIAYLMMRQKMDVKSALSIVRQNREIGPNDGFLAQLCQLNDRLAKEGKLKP

Regarding `CCCCOC(=O)[C@@H](C)Oc1ccc(Oc2ccc(C(F)(F)F)cn2)cc1`, the call in assay [1], in assay [2] and in assay [3] was inactive.

One may read the AC50 as the midpoint of the concentration-response curve, whichever way the signal moves. Consider `S=C([S-])NCCNC(=S)[S-].[Mn+2]`, for which the AC50 in assay [4] is 15.1 µM (active); in assay [1], 1.05 µM (active); in [2], 17.6 µM (active); in assay [5] it was 0.606 µM (active); with CDK2 (gene 1017), 11.4 µM (active); in assay [8], 3.93 µM (active). Also, the AC50 was 25 µM (active) in assay [9], 5.51 µM (active) in assay [10] and 0.306 µM (active) in [13]. In addition, the result in assay [6], in assay [7], in [3], in assay [11] and in assay [12] was inactive.

For the compound `CCC(O)=C1C(=O)CC(C(=O)O)CC1=O` (configuration not stated), the outcome in assay [4], in assay [5] and in assay [6] was inactive.

On to `CSC(=O)c1cccc2nnsc12`, for which, in assay [14], the compound was classed as inactive.

As for `CCOC(=O)NCCOc1ccc(Oc2ccccc2)cc1`, the compound was called inactive in [3] and in assay [15].

For `CCCN(CCC)c1c([N+](=O)[O-])cc(C(F)(F)F)c(N)c1[N+](=O)[O-]`, the outcome in assay [7] and in assay [16] was inactive.

As to `OB(O)O`, the call in [5] was inactive.

On to `CCOC(=O)C(C)Oc1ccc(Oc2nc3ccc(Cl)cc3o2)cc1` (configuration not stated), for which the compound was called inactive in assay [16] and in assay [17].

In the case of `C[C@]12CC[C@@H]3c4ccc(O)cc4C[C@@H](CCCCCCCCCS(=O)CCCC(F)(F)C(F)(F)F)[C@H]3[C@@H]1CC[C@@H]2O` (some centres not stated), the compound was classed as inactive in assay [2], in assay [7], in assay [3] and in [15].

Turning to `CC(=O)[C@H]1CC[C@H]2[C@@H]3CCC4=CC(=O)CC[C@]4(C)[C@H]3CC[C@]12C`, the result in [9] and in assay [13] was inactive.

`N#CSCSc1nc2ccccc2s1`: the AC50 in assay [8] is 14.4 µM (active); in assay [14], 20 µM (active). Further, the call in assay [16] and in assay [15] was inactive.

Take `CC(C)CCCCCCc1ccc(O)cc1`: the compound was classed as inactive in [1], in assay [9], in assay [12], in assay [14] and in assay [13].

Turning to `O=C(Nc1ccc([N+](=O)[O-])cc1Cl)c1cc(Cl)ccc1O`, the compound was classed as inactive (in [1]; with Caspase-3 (Homo sapiens); in assay [5]; in assay [9]).

On to `COC(=O)c1ccc(CNS(C)(=O)=O)cc1S(=O)(=O)NC(=O)Nc1nc(OC)cc(OC)n1`, for which, in assay [14], the compound was classed as inactive.

`c1ccc2[nH]c(-c3cscn3)nc2c1`: the AC50 is 25 µM (active) in assay [8] and 19.8 µM (active) in [9]. Further, the call in assay [17], in assay [15], in assay [12] and in assay [13] was inactive.

For the compound `COC(=O)c1cccc(C)c1S(=O)(=O)NC(=O)Nc1nc(OCC(F)(F)F)nc(N(C)C)n1`, the result (in the assay with Caspase-3 (Homo sapiens); in assay [7]; in assay [11]) was inactive.
